Test results published in PubChem BioAssay (EPA / NIEHS).
The source made the active and inactive calls. The calls were made as follows: active = hit-call score of the fitted dose curve at least 0.9, where 1 is the maximum; inactive = score below 0.9.

How the values were obtained:
[1] = read-out: Thrombomodulin, THBD (gene 7056); assay: BSK_CASM3C_Thrombomodulin: BioMAP Diversity Plus: CASM3C Assay for Thrombomodulin Biomarker Activity (AID 2283051); settings: primary human coronary artery smooth muscle cells; actives raise or lower the signal;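 also: thrombomodulin protein level measured by ELISA 24 h after dosing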
[2] = read-out: Tissue Factor, F3 (gene 2152); assay: BSK_CASM3C_TissueFactor: BioMAP Diversity Plus: CASM3C Assay for Tissue Factor Biomarker Activity (AID 2283052); settings: primary human coronary artery smooth muscle cells; actives raise or lower the signal;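 also: cell surface tissue factor protein level read by ELISA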
[3] = read-out: Interferon-gamma inducible Protein 10 (IP10), CXCL10 (gene 3627); assay: BSK_hDFCGF_IP10: BioMAP Diversity Plus: hDFCGF Assay for Interferon-gamma inducible Protein 10 (IP10) Biomarker Activity (AID 2283053); settings: primary human foreskin fibroblasts; actives raise or lower the signal
Method in brief: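 ELISA read-out of IP-10 (CXCL10) from primary human skin fibroblasts, 24 h after compound addition. Gain or loss of signal versus DMSO baseline, bidirectional curve fitting.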

[4] = read-out: Urokinase-type plasminogen activator receptor (uPAR), PLAUR (gene 5329); assay: BSK_CASM3C_uPAR: BioMAP Diversity Plus: CASM3C Assay for Urokinase-type plasminogen activator receptor (uPAR) Biomarker Activity (AID 2283054); settings: primary human coronary artery smooth muscle cells; actives raise or lower the signal;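 also: cell-surface uPAR protein level quantified by ELISA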
[5] = read-out: Vascular cell adhesion molecule 1 (VCAM1), VCAM1 (gene 7412); assay: BSK_CASM3C_VCAM1: BioMAP Diversity Plus: CASM3C Assay for Vascular cell adhesion molecule 1 (VCAM1) Biomarker Activity (AID 2283055); settings: primary human coronary artery smooth muscle cells; actives raise or lower the signal;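 also: VCAM-1 protein level quantified by ELISA on the cells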
[6] = read-out: Collagen III, COL3A1 (gene 1281); assay: BSK_hDFCGF_CollagenIII: BioMAP Diversity Plus: hDFCGF Assay for Collagen III Biomarker Activity (AID 2283056); settings: primary human foreskin fibroblasts; actives raise or lower the signal
Method in brief: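 Human foreskin fibroblast primary cultures sampled 24 h after dosing; Collagen III quantified by ELISA. Signal fitted bidirectionally against DMSO baseline.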

[7] = read-out: Epidermal growth factor receptor (EGFR), EGFR (gene 1956); assay: BSK_hDFCGF_EGFR: BioMAP Diversity Plus: hDFCGF Assay for Epidermal growth factor receptor (EGFR) Biomarker Activity (AID 2283057); settings: primary human foreskin fibroblasts; actives raise or lower the signal
Method in brief: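 ELISA readout of EGFR on human dermal fibroblasts (primary foreskin cells), 24 h post-dosing; bidirectional curve fit vs DMSO baseline, gain or loss of signal scored.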

[8] = read-out: Interleukin-8 (IL8), CXCL8 (gene 3576); assay: BSK_hDFCGF_IL8: BioMAP Diversity Plus: hDFCGF Assay for Interleukin-8 (IL8) Biomarker Activity (AID 2283058); settings: primary human foreskin fibroblasts; actives raise or lower the signal
Method in brief: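 Primary human foreskin fibroblasts (hDFCGF system) dosed with chemical; IL-8 measured by ELISA 24 hours later. Bidirectional curve fitting relative to DMSO baseline; cytotoxicity tracked in parallel cultures by SRB total protein staining.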

[9] = BSK_hDFCGF_Proliferation: Cell Proliferation Assessment in the BioMAP Diversity Plus: hDFCGF Assay (AID 2283059); settings: primary human foreskin fibroblasts;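 also: curves fitted for both rise and fall of signal versus DMSO baseline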
Method in brief: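 Total protein read at 560 nm after 0.1% SRB staining of TCA-fixed human skin fibroblasts, […]. Activity is fitted in both directions relative to DMSO as baseline.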

[10] = read-out: Macrophage colony-stimulating factor (MCSF), CSF1 (gene 1435); assay: BSK_hDFCGF_MCSF: BioMAP Diversity Plus: hDFCGF Assay for Macrophage colony-stimulating factor (MCSF) Biomarker Activity (AID 2283060); settings: primary human foreskin fibroblasts; actives raise or lower the signal
Method in brief: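 Human foreskin fibroblast primary cultures; M-CSF measured by ELISA 24 hours after chemical dosing. Bidirectional fitting relative to DMSO, with overt cytotoxicity tracked by parallel SRB total-protein staining (0.1% SRB, 10% TCA fixation, 560 nm).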

Measured: AC50

CCOCCOCCO
inactive: all assays above

O=NO
not listed: [7]
inactive: all other assays above

Cc1cn([C@H]2C=C[C@@H](CO)O2)c(=O)[nH]c1=O
not listed: [7]
inactive: all other assays above

C/C=C/c1ccc(OC)cc1
not listed: [7]
inactive: all other assays above

COC(=O)[C@H]1[C@H]2C[C@@H]3c4[nH]c5cc(OC)ccc5c4CCN3C[C@H]2C[C@@H](OC(=O)c2cc(OC)c(OC)c(OC)c2)[C@@H]1OC
active: [1] 16.9 µM | [9] 16.9 µM
not listed: [6]
inactive: all other assays above

CCCCC(CC)COC(=O)CCCCCCCC(=O)OCC(CC)CCCC (configuration not stated)
not listed: [7]
inactive: all other assays above

CCCCCCCCCC[N+](C)(C)[O-]
not listed: [7]
inactive: all other assays above

CC(COCC(C)OC(=O)c1ccccc1)OC(=O)c1ccccc1 (configuration not stated)
active: [9] 33.7 µM
not listed: [7]
inactive: all other assays above

Cc1ccc(C(C)(C)C)c(O)c1
not listed: [7]
inactive: all other assays above

OCC(O)CO
not listed: [7]
inactive: all other assays above

CC(=O)CC(c1ccccc1)c1c(O)c2ccccc2oc1=O (configuration not stated)
not listed: [7]
inactive: all other assays above

S=c1[nH]c2ccccc2s1
active: [1] 8.08 µM | [6] 6.58 µM
not listed: [7]
inactive: all other assays above

CC(C)(O)c1ccc(CNC(=O)c2cccnc2Oc2ccc(F)cc2)cc1
not listed: [7]
inactive: all other assays above

CC1=C(C)S(=O)(=O)CCS1(=O)=O
not listed: [7]
inactive: all other assays above

Cc1cc(Cc2ccc(N)c(C)c2)ccc1N
active: [9] 3.12 µM
not listed: [7]
inactive: all other assays above

CCCC[C@H]1CN(CC2CCOCC2)C(=O)OC12CCN(C1(C)CCN(C(=O)c3c(C)ncnc3C)CC1)CC2
not listed: [7]
inactive: all other assays above

NC(=Nc1ccccc1)Nc1ccccc1
active: [9] 30.3 µM | [10] 9.15 µM
not listed: [7]
inactive: all other assays above

NC1CCCCC1
not listed: [7]
inactive: all other assays above

CCc1nc(N)nc(N)c1-c1ccc(Cl)cc1
not listed: [7]
inactive: all other assays above

Cc1cc(SC2=C(O)C[C@@](CCc3ccc(N)cc3)(C(C)C)OC2=O)c(C(C)(C)C)cc1CO
not listed: [7]
inactive: all other assays above

CN(C)CCCN1c2ccccc2Sc2ccc(Cl)cc21
active: [1] 15 µM | [3] 26.1 µM | [4] 20 µM | [8] 31.4 µM | [9] 16.6 µM | [10] 22.1 µM
inactive: [2] | [5]

CC(C)COC(=O)CCCCC(=O)OCC(C)C
not listed: [7]
inactive: all other assays above

C=CCCCCCCCCCCCC
not listed: [7]
inactive: all other assays above

N[C@@H](Cc1c[nH]c2ccccc12)C(=O)O
not listed: [7]
inactive: all other assays above

NC=O
active: [9] 19.2 µM
not listed: [7]
inactive: all other assays above

COc1ccc(OC(F)(F)F)cc1CN[C@H]1CCCN[C@H]1c1ccccc1
not listed: [7] | [9]
inactive: all other assays above

C=CCc1ccc(OC)c(OC)c1
not listed: [7]
inactive: all other assays above

O=C1NC(=O)C(c2ccccc2)(c2ccccc2)N1
not listed: [4] | [7]
inactive: all other assays above

Oc1ccc(O)cc1
inactive: [2] | [4]
active: [1] 10.7 µM | [3] 20.6 µM | [5] 9.44 µM | [6] 20 µM | [8] 31.5 µM | [9] 0.465 µM | [10] 11.6 µM

COc1ccc(C(=O)Nc2nc3ccccc3c(NCc3ccccc3)c2C#N)cc1
active: [6] 2.8 µM | [9] 5.53 µM
not listed: [7]
inactive: all other assays above

Nc1nc(=S)c2[nH]cnc2[nH]1
active: [6] 26.1 µM | [9] 14 µM
not listed: [7]
inactive: all other assays above
